Experimental data reported in PubChem BioAssay (NCI).
Compounds without any hit were thinned out: in the full panel of roughly 83,000, 20% have a hit.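 For each line, cells grew in 96-well plates with the test compound present at a single concentration for 48 hours.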 Active and inactive are the calls of the source. Rule for the calls: active = growth percent below 10; inactive = the rest.

How the values were obtained:
Experiment in all cases: NCI-60 one-dose screen, 48 h (100 = growth as untreated, 0 = no growth, -100 = all killed)
Conditions in all cases: 10 µM unless noted
[1] = system: T-47D breast
[2] = system: BT-549 breast
[3] = system: MDA-MB-435 melanoma
[4] = system: MCF7 breast
[5] = system: HCT-116 colon
[6] = system: HCC-2998 colon
[7] = system: KM12 colon
[8] = system: SW-620 colon

Measured: growth

C=CCOc1ccc(/C(O)=C2\C(=O)C(=O)N(c3nccs3)C2c2ccccc2F)cc1 (configuration not stated)
inactive: [1] 100% | [2] 113% | [3] 94% | [4] 112% | [5] 95.4% | [6] 107% | [7] 89.4%

COc1ccc2c(c1)NC(=O)CN2c1nc(C)nc2ccccc12
active: [2] 1.24% | [3] 1.13% | [5] 0.468% | [7] 8.92%
inactive: [1] 55.5% | [4] 14.9% | [6] 16.6%

COc1ncc(-c2ccc3ncnc(Nc4cccc(Cl)c4)c3c2)cc1N(S(C)(=O)=O)S(C)(=O)=O
inactive: [2] 78.1% | [3] 77.7% | [8] 75.7% | [4] 27.7% | [5] 81.2% | [6] 76.4% | [7] 81.1%

O=S(=O)(NCCNc1nccc(-c2c(-c3ccccc3)nc3sccn23)n1)c1ccc(O)cc1
inactive: [1] 41.2% | [2] 48.9% | [3] 10.5% | [4] 18.5% | [5] 21.5% | [6] 64.9% | [7] 21.6%

COc1ccc2c(c1)C(=O)/C(=C/c1ccc(O)cc1)O2
active: [8] 9.11% | [5] 8.95%
inactive: [1] 59.8% | [3] 93.2% | [4] 22.8% | [6] 114%

Clc1nc(Cl)c2ncn(C/C=C/Cn3cnc4c(Cl)nc(Cl)nc43)c2n1
inactive: [1] 38.2% | [3] 98.3% | [4] 38.3% | [5] 33.3% | [7] 78.7%
active: [2] -33.3%

COc1ccc(C2=NN(c3ccc(S(N)(=O)=O)cc3)C(c3cn(-c4ccccc4)nc3-c3ccc(Cl)cc3)C2)cc1 (configuration not stated)
inactive: [1] 67.1% | [3] 79.3% | [8] 101% | [4] 66.7% | [5] 74.5% | [6] 98.2% | [7] 88.6%

COc1ccc(-c2cn[nH]c2-c2cc(OC)c3c(c2)OCCO3)cc1
inactive: [1] 49.5% | [2] 53.3% | [8] 25.5% | [4] 19.6% | [5] 10.5% | [6] 25.3%
active: [7] 3.46%

O=c1[nH]c(-c2cn(-c3ccc(Cl)cc3)nn2)nc2ccccc12
inactive: [1] 54.4% | [2] 79.6% | [3] 77.2% | [4] 99.8% | [5] 52% | [6] 90% | [7] 84.7%

CC(=O)OCC1OC(OCC2OC(OC(C)=O)C(OC(C)=O)C(OC(C)=O)C2OC(C)=O)C(OC(C)=O)C(OC(C)=O)C1OC(C)=O (configuration not stated)
inactive: [2] 100% | [3] 104% | [8] 105% | [4] 94.9% | [5] 99% | [6] 96.2% | [7] 108%

COc1cc(/C=C2\CCCC3=C2N=C2SC(C)=NN2C3c2cc(OC)c(OC)c(OC)c2)cc(OC)c1OC (configuration not stated)
inactive: [1] 37.6% | [8] 10.3% | [4] 12.5% | [6] 55.4%
active: [3] -63.9% | [5] -71.6%

CCCCCCc1nc2c(c(C)nn2-c2ccccc2)c2c1CCCCC2
inactive: [1] 92.2% | [2] 113% | [3] 116% | [4] 107% | [6] 106% | [7] 108%

COc1cccc(-c2nc3sccn3c2-c2ccnc(NCCNS(=O)(=O)c3ccccc3)n2)c1
inactive: [2] 58.2% | [3] 29.8% | [4] 53.3% | [5] 49.7% | [6] 119% | [7] 53.4%
active: [1] 9.54%

CCCCOc1nc2c(C)cccc2cc1C1CNC(=O)c2ccccc2N1 (configuration not stated)
inactive: [2] 74.5% | [8] 42.3% | [4] 15.8% | [5] 45.9% | [6] 101%
active: [3] 4.51%

COc1cc(/C=C/C(=O)c2ccc(NC(=O)CN3CCN(c4cc5c(cc4F)c(=O)c(C(=O)O)cn5C4CC4)CC3)cc2)cc(OC)c1OC
inactive: [4] 26.5%
active: [2] -86.7% | [3] -1.52% | [8] 6.38% | [5] -88.2% | [6] -11.6%

COC(=O)[C@H]1[C@H](OC)[C@@H](OC(=O)/C=C/c2ccncc2)CC2CN3CCc4c([nH]c5cc(OC)ccc45)[C@@H]3C[C@@H]21 (some centres not stated)
inactive: [1] 36.8% | [3] 77.9% | [4] 55.9% | [5] 61.1% | [6] 122% | [7] 93.6%

COc1ccc2c(c1)C(C)Cc1c(N(C)C)ncnc1N2C (configuration not stated)
inactive: [1] 34.7% | [2] 17.7% | [4] 19.5% | [5] 23.7% | [6] 74.6% | [7] 23.6%
active: [3] -5.79%

c1ccc2nc(-c3ccc4ccccc4n3)ccc2c1
inactive: [2] 93.7% | [3] 91.9% | [8] 100% | [4] 61.8% | [5] 88.7% | [6] 101% | [7] 90.4%

Cc1ccc(C2=NN(c3ccc(S(N)(=O)=O)cc3)C(c3cn(-c4ccccc4)nc3-c3ccccc3)C2)cc1 (configuration not stated)
inactive: [1] 83.7% | [3] 62.7% | [8] 86.5% | [4] 55.9% | [5] 83.9% | [6] 118% | [7] 41.1%

COc1ccc(C2CC(c3cccs3)=NN2c2ccc(S(=O)(=O)NC(=O)Nc3ccc(C)cc3)cc2)cc1 (configuration not stated)
inactive: [2] 74.2% | [3] 61.9% | [8] 106% | [4] 97.1% | [5] 85.1% | [6] 109% | [7] 97.4%

CC(=O)Nc1ccc(S(=O)(=O)N2C(=O)CCC2C(=O)Nc2ccccc2)cc1 (configuration not stated)
inactive: [1] 17.6% | [3] 27.7% | [8] 30.2% | [4] 19.2% | [5] 26.5% | [6] 30.5% | [7] 12.4%

Cn1c(C(N)=O)cc2c1-c1nc(NC3CCCCC3)ncc1CCC2
inactive: [1] 105% | [2] 80.7% | [3] 96.5% | [4] 90.6% | [5] 88.1% | [6] 97.5% | [7] 104%

CCN1C(=O)/C(=c2\sc3n(c2=O)C2C(NN=3)N(CC)C(=S)N2CC)c2ccccc21 (configuration not stated)
inactive: [2] 98.8% | [3] 88.4% | [8] 102% | [4] 82.8% | [5] 103% | [6] 104%

C=C1C(=O)O[C@H]2[C@H](O)[C@@H](C)CCC/C(C)=C/CC[C@@]3(C)O[C@@H]3C[C@@H]12
inactive: [1] 97.2% | [3] 94.4% | [8] 79.9% | [4] 69.1% | [5] 74.3% | [6] 111% | [7] 119%

Nc1ccccc1C#C/C=C\C#Cc1cccc(O)c1
inactive: [1] 55.2% | [2] 44.8% | [4] 35.9% | [5] 42.3% | [6] 41.3% | [7] 27.9%
active: [3] 6.89%
